Laboratory results published in PubChem BioAssay (NCI).
Compounds without any hit were thinned out: in the full panel of roughly 83,000, 20% have a hit.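 How to read the values: 0–100, growth inhibition (40 = 60% inhibited); 0, no net growth; -100 to 0, cell death (-40 = 40% of starting cells died; -100 = all dead).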 The source made the active and inactive calls. Rule for the calls: active = growth percent below 10; inactive = the rest.

Experiments:
Assay in all cases: NCI-60 one-dose screen, 48 h (100 = growth as untreated, 0 = no growth, -100 = all killed)
Conditions in all cases: 10 µM
NCI-H23 lung = tested on: NCI-H23 lung
NCI-H226 lung = tested on: NCI-H226 lung
NCI-H322M lung = tested on: NCI-H322M lung
HOP-62 NSCLC = tested on: HOP-62 NSCLC
NCI-H460 lung = tested on: NCI-H460 lung
NCI-H522 lung = tested on: NCI-H522 lung
A549/ATCC NSCLC = tested on: A549/ATCC NSCLC
786-0 renal = tested on: 786-0 renal
COLO 205 colon = tested on: COLO 205 colon
DU-145 prostate = tested on: DU-145 prostate
K-562 leukemia = tested on: K-562 leukemia
MALME-3M melanoma = tested on: MALME-3M melanoma
MDA-MB-231 breast = tested on: MDA-MB-231 breast
RXF 393 renal = tested on: RXF 393 renal
SF-268 CNS = tested on: SF-268 CNS
SF-295 CNS = tested on: SF-295 CNS
SF-539 CNS = tested on: SF-539 CNS
UACC-257 melanoma = tested on: UACC-257 melanoma
M14 melanoma = tested on: M14 melanoma
HCT-15 colon = tested on: HCT-15 colon

Measured: growth

COc1ccc(-c2nn(-c3cccc(NC(=O)c4cccc(C(F)(F)F)c4)c3)cc2-c2ccncc2)cc1Cl
inactive: NCI-H23 lung 52% | NCI-H226 lung 52.1% | NCI-H322M lung 47.3% | HOP-62 NSCLC 41.9% | A549/ATCC NSCLC 19.8% | 786-0 renal 17.1% | COLO 205 colon 17.3% | DU-145 prostate 50.5% | K-562 leukemia 14.8% | MALME-3M melanoma 12.6% | RXF 393 renal 19.4% | SF-268 CNS 37.5% | UACC-257 melanoma 25.5% | HCT-15 colon 26.9%
active: NCI-H460 lung 8.19% | NCI-H522 lung -20.1% | MDA-MB-231 breast 9.03% | SF-295 CNS -10.7% | SF-539 CNS -39.6% | M14 melanoma 7.66%

COc1cc(-c2cc(-c3cc4c([nH]c5ccccc54)c(-c4cc(OC)c(OC)c(OC)c4)n3)cc(-c3ccccc3)n2)cc(OC)c1OC
inactive: NCI-H23 lung 69.1% | NCI-H226 lung 77% | NCI-H322M lung 95% | HOP-62 NSCLC 78% | NCI-H460 lung 64.8% | NCI-H522 lung 43.4% | A549/ATCC NSCLC 42.8% | 786-0 renal 79.6% | COLO 205 colon 84.8% | DU-145 prostate 97.5% | K-562 leukemia 16.7% | MALME-3M melanoma 58.3% | MDA-MB-231 breast 45.6% | RXF 393 renal 72.6% | SF-268 CNS 78.7% | SF-295 CNS 26.8% | SF-539 CNS 66% | UACC-257 melanoma 89% | M14 melanoma 50.9% | HCT-15 colon 51.6%

CNc1ccc(CSc2ccc(C)cc2)cc1
active: NCI-H522 lung 4.69%
inactive: NCI-H23 lung 91.2% | NCI-H226 lung 32.8% | NCI-H322M lung 88.9% | HOP-62 NSCLC 90.4% | NCI-H460 lung 80.8% | A549/ATCC NSCLC 42.4% | 786-0 renal 31.6% | COLO 205 colon 86.4% | DU-145 prostate 90.8% | K-562 leukemia 119% | MALME-3M melanoma 94.4% | MDA-MB-231 breast 33.4% | RXF 393 renal 64.2% | SF-268 CNS 69.6% | SF-295 CNS 103% | SF-539 CNS 56.3% | UACC-257 melanoma 93% | M14 melanoma 84.7% | HCT-15 colon 89.2%

COc1cc(Cl)cc(-c2nn(-c3cccc(NC(=O)Nc4cc(C(F)(F)F)cc(C(F)(F)F)c4)c3)cc2-c2ccncc2)c1
active: NCI-H23 lung -6.14% | NCI-H226 lung -5.97% | HOP-62 NSCLC -41.1% | NCI-H460 lung 0.241% | NCI-H522 lung -15.6% | A549/ATCC NSCLC 5.14% | 786-0 renal -26.9% | COLO 205 colon -64% | K-562 leukemia 6.4% | MALME-3M melanoma -19.2% | MDA-MB-231 breast -75% | RXF 393 renal -29.3% | SF-295 CNS -43.2% | SF-539 CNS -17.7% | UACC-257 melanoma -25.6% | M14 melanoma 1.22% | HCT-15 colon 6.21%
inactive: NCI-H322M lung 11% | DU-145 prostate 13.1% | SF-268 CNS 14.2%

CC/C(C)=C(\C)C(=O)O
inactive: NCI-H23 lung 101% | NCI-H226 lung 96.5% | NCI-H322M lung 89.5% | HOP-62 NSCLC 95% | NCI-H460 lung 105% | NCI-H522 lung 89.3% | A549/ATCC NSCLC 101% | 786-0 renal 98.5% | COLO 205 colon 104% | DU-145 prostate 104% | K-562 leukemia 100% | MALME-3M melanoma 99.7% | MDA-MB-231 breast 111% | RXF 393 renal 110% | SF-268 CNS 105% | SF-295 CNS 94.7% | SF-539 CNS 104% | UACC-257 melanoma 91.7% | M14 melanoma 104% | HCT-15 colon 107%

CC(C)C[C@H](NC(=O)[C@H](Cc1cccc2ccccc12)NS(=O)(=O)c1cccc2cccnc12)B(O)O
active: NCI-H23 lung -52.9% | NCI-H226 lung -66.6% | NCI-H322M lung -9.95% | HOP-62 NSCLC -72.3% | NCI-H460 lung -53.2% | NCI-H522 lung -56.4% | A549/ATCC NSCLC 5.39% | 786-0 renal -19.4% | COLO 205 colon -36.5% | DU-145 prostate -20.7% | K-562 leukemia -17.7% | MALME-3M melanoma -76.9% | MDA-MB-231 breast -4.94% | SF-268 CNS 0.092% | SF-295 CNS -70.5% | SF-539 CNS -34.1% | M14 melanoma -47.4% | HCT-15 colon -65.8%
inactive: RXF 393 renal 15.9% | UACC-257 melanoma 15.4%

O=C(N/N=C/c1ccccc1O)C(O)(c1ccccc1)c1ccccc1
active: SF-295 CNS -12.8%
inactive: NCI-H23 lung 64.1% | NCI-H226 lung 71.1% | NCI-H322M lung 46% | HOP-62 NSCLC 59% | NCI-H460 lung 27.4% | NCI-H522 lung 27.9% | A549/ATCC NSCLC 52.8% | 786-0 renal 61.7% | COLO 205 colon 35.5% | DU-145 prostate 59.9% | K-562 leukemia 52.9% | MALME-3M melanoma 74% | MDA-MB-231 breast 60.5% | RXF 393 renal 85.2% | SF-268 CNS 46.8% | SF-539 CNS 60.6% | UACC-257 melanoma 68.6% | M14 melanoma 57.4% | HCT-15 colon 32%

COc1ccc(-c2nc(-c3nc4cc(Cl)c(F)cc4[nH]3)c3ccccn23)cc1
inactive: NCI-H23 lung 85.8% | NCI-H226 lung 85.1% | NCI-H322M lung 69.6% | HOP-62 NSCLC 89.5% | NCI-H460 lung 81.1% | NCI-H522 lung 39.5% | A549/ATCC NSCLC 49.4% | 786-0 renal 79.9% | COLO 205 colon 79.1% | DU-145 prostate 80.3% | K-562 leukemia 40.3% | MALME-3M melanoma 97.4% | MDA-MB-231 breast 57.5% | RXF 393 renal 87.8% | SF-268 CNS 75.3% | SF-295 CNS 45.1% | SF-539 CNS 92.8% | UACC-257 melanoma 61.9% | M14 melanoma 66.2% | HCT-15 colon 59.5%

Cc1cc2c(C)c3cc(C)c(N)cc3nc2cc1N
inactive: NCI-H23 lung 17.1% | NCI-H226 lung 10.1% | 786-0 renal 28% | DU-145 prostate 10.6% | MDA-MB-231 breast 20.3% | RXF 393 renal 16.3% | SF-268 CNS 15.2% | SF-295 CNS 39.5% | SF-539 CNS 19.4% | UACC-257 melanoma 18.9% | HCT-15 colon 24.8%
active: NCI-H322M lung -12.5% | HOP-62 NSCLC 3.24% | NCI-H460 lung -20.5% | NCI-H522 lung -49.4% | A549/ATCC NSCLC 4.93% | COLO 205 colon 1.41% | K-562 leukemia 1.18% | MALME-3M melanoma -3.24% | M14 melanoma 9.16%

CN(C)CCN1C(=O)c2cccc3cc(N)cc(c23)C1=O
inactive: NCI-H23 lung 31.5% | NCI-H322M lung 29.4% | HOP-62 NSCLC 34% | A549/ATCC NSCLC 12% | 786-0 renal 25.7% | COLO 205 colon 26.2% | MALME-3M melanoma 17.4% | MDA-MB-231 breast 57% | RXF 393 renal 18.3% | SF-268 CNS 37.8% | SF-295 CNS 21.1% | SF-539 CNS 33.4% | M14 melanoma 42% | HCT-15 colon 11.8%
active: NCI-H226 lung -30.3% | NCI-H460 lung 0.597% | NCI-H522 lung -28.3% | DU-145 prostate 4.45% | K-562 leukemia 3.5% | UACC-257 melanoma 5.64%

CN(C)C=Nc1cc(Cl)ccc1Cl
inactive: NCI-H23 lung 101% | NCI-H226 lung 96.3% | NCI-H322M lung 104% | HOP-62 NSCLC 99.9% | NCI-H460 lung 116% | NCI-H522 lung 97.2% | A549/ATCC NSCLC 92.1% | 786-0 renal 111% | COLO 205 colon 109% | DU-145 prostate 117% | K-562 leukemia 110% | MALME-3M melanoma 118% | MDA-MB-231 breast 103% | RXF 393 renal 112% | SF-268 CNS 112% | SF-295 CNS 97% | SF-539 CNS 111% | UACC-257 melanoma 90.2% | M14 melanoma 107% | HCT-15 colon 103%

O=C1N=NC2=C1c1c3ccccc3c(O)n1CC2
inactive: NCI-H23 lung 96.7% | NCI-H226 lung 105% | NCI-H322M lung 98.9% | HOP-62 NSCLC 91.6% | NCI-H460 lung 110% | A549/ATCC NSCLC 45.1% | 786-0 renal 101% | COLO 205 colon 129% | DU-145 prostate 121% | K-562 leukemia 93% | MALME-3M melanoma 109% | MDA-MB-231 breast 107% | RXF 393 renal 106% | SF-268 CNS 108% | SF-295 CNS 99.4% | SF-539 CNS 94.9% | M14 melanoma 93.2% | HCT-15 colon 113%
active: NCI-H522 lung -36.3% | UACC-257 melanoma 8.27%

CCC(=O)N1C/C(=C/c2ccc(Cl)cc2)C(=O)/C(=C/c2ccc(Cl)cc2)C1
active: NCI-H23 lung -25.6% | NCI-H226 lung -53.9% | NCI-H322M lung -16.6% | HOP-62 NSCLC -53% | NCI-H460 lung -13.8% | NCI-H522 lung -58.7% | A549/ATCC NSCLC -26.7% | 786-0 renal -69% | COLO 205 colon -76.5% | DU-145 prostate -41.6% | K-562 leukemia 1.74% | MALME-3M melanoma -66.2% | MDA-MB-231 breast -22% | RXF 393 renal -94% | SF-268 CNS -30.4% | SF-295 CNS -35.8% | SF-539 CNS -64.7% | UACC-257 melanoma -40.3% | M14 melanoma -61.9% | HCT-15 colon 0.422%

COc1ccc(/C=C/C(C)=N/OCC(=O)O)cc1
inactive: NCI-H23 lung 103% | NCI-H226 lung 99.6% | NCI-H322M lung 106% | HOP-62 NSCLC 105% | NCI-H460 lung 108% | NCI-H522 lung 92.8% | A549/ATCC NSCLC 102% | 786-0 renal 98.1% | COLO 205 colon 98.9% | DU-145 prostate 104% | K-562 leukemia 99.9% | MALME-3M melanoma 96.7% | MDA-MB-231 breast 120% | RXF 393 renal 101% | SF-268 CNS 107% | SF-295 CNS 100% | SF-539 CNS 101% | UACC-257 melanoma 112% | M14 melanoma 100% | HCT-15 colon 102%

COc1cc(/C=N/NC(=O)c2ccccc2Nc2cccc(C(F)(F)F)c2)cc(OC)c1OC
active: NCI-H460 lung -17.6% | NCI-H522 lung 4.06% | DU-145 prostate -22.6% | RXF 393 renal 4.73% | SF-295 CNS -14.8% | SF-539 CNS -0.572% | HCT-15 colon 7.05%
inactive: NCI-H23 lung 45.3% | NCI-H226 lung 36.9% | NCI-H322M lung 47% | HOP-62 NSCLC 133% | A549/ATCC NSCLC 15% | 786-0 renal 177% | COLO 205 colon 54.4% | K-562 leukemia 12.3% | MALME-3M melanoma 11.5% | MDA-MB-231 breast 28.5% | SF-268 CNS 20.4% | UACC-257 melanoma 49.6% | M14 melanoma 177%
